Only a selection was taken, and hits are over-represented in it overall.
RBX1-CUL1 inh = inhibitors of human ROC1-CUL1 ubiquitin ligase activity | in vitro K48 di-Ub FRET, acceptor:donor ratio, 45 min | inhibition, % at 10 µM | hit rate 0.6% among 140,000 | AID 1347404; in the data active = inhibition above about 25%
A number is an active result; n = inactive.

SMILES	RBX1-CUL1 inh
CC(C)(c1ccc(N=Cc2cc(Br)cc(Br)c2O)cc1)c1ccc(N=Cc2cc(Br)cc(Br)c2O)cc1	n
Cc1ccc(OC(=O)c2ccc(-c3ccc([N+](=O)[O-])cc3)o2)cc1	n
COc1cc(C2c3c(n[nH]c3-c3ccc(F)cc3)OC(=N)C2C#N)ccc1OCc1ccccc1 (stereo not drawn)	n
C=CCOc1ccc(/C=C2\C(=O)NC(=S)N(c3cccc(Cl)c3Cl)C2=O)cc1	n
Cc1cc(C)cc(Oc2coc3cc(OC(C)C(=O)OCC(C)C)ccc3c2=O)c1 (stereo not drawn)	n
CN(C)C(Cl)=NC1=C(C#N)C(c2ccccc2)C(C#N)=C(N=C(Cl)N(C)C)S1 (stereo not drawn)	n
CN1CCN(CC(O)c2ccc(C3CCCC3)cc2)CC1 (stereo not drawn)	n
COc1ccc(CNc2c(F)c(F)c3nc4c(cc3c2F)c(-c2ccccc2)nn4C)cc1	95.6
CC(=O)C1=NC(=O)c2ccccc2C1O (stereo not drawn)	53.5
COC(=O)c1nn(-c2cccc(C)c2)c2nc3ccccc3n12	n
CCOc1cc(/C=C2\SC(=O)N(c3ccc(Cl)cc3)C2=O)cc(Cl)c1O	n
Cc1ccccc1N1C(=O)C(=Cc2ccc(N(C)C)cc2)C(=O)N(c2ccccc2C)C1=O	n
CCCN1C(=O)c2ccc(C(=O)Nc3ccc(Br)cc3C(=O)O)cc2C1=O	n
CCOC(=O)N1CC=C2C(C#N)C(=N)C(C#N)(C#N)[C@H](c3cccc(F)c3)[C@H]2C1 (stereo partly drawn)	n
COc1cc(Br)cc(/C=C2\C(=O)NN(c3ccc(C)c(Cl)c3)C2=O)c1O	43.0
Oc1c(Br)cc(Br)nc1Br	n
CCOc1ccc(CC(=O)Nc2sc3c(c2C(=O)Nc2cccc(C(F)(F)F)c2)CCCC3)cc1OCC	n
CCCn1c(C)c(CC(=O)NCc2n[nH]c(C)n2)c2c1CC(C)(C)CC2=O	n
Cc1c(CC(=O)NCc2ccon2)c2c(n1CCc1ccccc1)CCCC2=O	28.9
CCCC1=NN(c2ccccc2)C2Oc3c(OC)cccc3C(c3cn(-c4ccccc4)nc3CCC)C12 (stereo not drawn)	56
CCOc1cc(C=C2C(=O)NC(=S)NC2=O)cc(Br)c1OCc1ccc(C(=O)O)cc1	n
COc1ccc(/C=C2\N=C(c3ccccc3)OC2=O)cc1[N+](=O)[O-]	n
Cc1ccc(NC(=O)c2ccc(N)cc2)c(C)c1	n
CCCN1C(=O)/C(=C\c2cccn2-c2cccc(C(F)(F)F)c2)C(=O)N(c2ccccc2)C1=S	n
Cc1ccc(OCCCOc2ccc(Br)cc2/C=C2\C(=O)NN(c3ccccc3)C2=O)cc1	60.6
SMILES	RBX1-CUL1 inh
O=C1C(=O)c2c(C(=O)c3ccccc3)coc2C(Cl)=C1Cl	89.5
O=C1/C(=C/c2cccc(Cl)c2Cl)SC(=S)N1c1cccc(Cl)c1	n
O=C(Nc1c(-c2ccccc2)cc2ccccn12)c1cccc(Cl)c1	n
COc1ccc(Nc2nc3ccc([N+](=O)[O-])cc3nc2Nc2ccc(OC)c(Cl)c2)cc1Cl	n
Cc1ccc(CCC(=O)N2CCN(c3ccccc3F)CC2)cc1	n
CC(C)CN1CCCC1c1ccc(C(=O)Nc2cccnc2)s1 (stereo not drawn)	n
COc1cccc(NC(=O)C23CCC(C)(c4nc5ccccc5nc42)C3(C)C)c1 (stereo not drawn)	n
COC(=O)c1ccc(OC)cc1OCC#N	n
O=C(CSc1nc2scc(-c3ccco3)c2c(=O)n1-c1ccccc1)Nc1ccc2c(c1)OCCO2	n
CN=C1CC=CC=C(C(=O)/C=C/c2ccc3c(c2)OCO3)C1=O	93.4
CCOC(=O)c1cccc2c1N[C@@H](c1ccc(F)cc1)[C@H]1CC=C[C@@H]21	n
COc1ccc(C2CC(C3C(=O)NC(=O)N(C4CCCCC4)C3=O)=Nc3ccccc3S2)cc1 (stereo not drawn)	n
O=C1/C(=C/c2ccccc2OCc2ccccc2Cl)C(c2ccccc2)=NN1c1ccc([N+](=O)[O-])cc1	n
CCn1cc(CNC(=O)Nc2ccc(C)cc2)c(C)n1	n
COc1ccc(C(C2C(=O)N=C(SC)NC2=O)C2C(=O)N=C(SC)NC2=O)cc1 (stereo not drawn)	n
NNS(=O)(=O)c1ccc2ccccc2c1	n
O=C(/C=C/c1ccco1)CCN1CCCCC1	n
CN1CC=C2C(C#N)C(=N)C(C#N)(C#N)C(c3ccco3)C2C1 (stereo not drawn)	n
CC(c1ccccc1)N1C(=O)c2ccc(C(=O)Nc3ccc(Br)cc3C(=O)O)cc2C1=O (stereo not drawn)	39
CC(Sc1ncccc1C(N)=O)C(=O)O (stereo not drawn)	n
CN(C)c1cc[n+](Cc2ccccn2)cc1	n
COc1ccccc1CNc1c(F)c(F)c2nc3snc(C)c3cc2c1F	86.9
Cc1ccn(CCC(=O)NCc2cccnc2Oc2ccc(C)c(F)c2F)n1	n

Assay outcomes deposited in PubChem by Pan Lab, Icahn School of Medicine at Mount Sinai.
